# Key:
# Test in all cases: cross-linking mass spectrometry
# [1] = target: Actin, cytoplasmic 1 (UniProt P60709)
# [2] = target: Elongation factor 1-alpha 2 (UniProt Q05639)
# [3] = target: Histone H2B type 1-N (UniProt Q99877)
# [4] = target: T1, LIM and SH3 domain protein 1 (UniProt Q14847)
# T1 sequence: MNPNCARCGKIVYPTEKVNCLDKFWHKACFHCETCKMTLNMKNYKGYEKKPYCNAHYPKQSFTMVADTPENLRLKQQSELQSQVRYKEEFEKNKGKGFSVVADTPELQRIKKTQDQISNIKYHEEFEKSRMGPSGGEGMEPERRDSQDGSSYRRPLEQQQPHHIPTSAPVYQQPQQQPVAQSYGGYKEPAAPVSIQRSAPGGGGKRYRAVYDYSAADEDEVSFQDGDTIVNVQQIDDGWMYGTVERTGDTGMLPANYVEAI
# [5] = target: Ubiquitin-ribosomal protein eS31 fusion protein (UniProt P62979)
# [6] = target: Large ribosomal subunit protein eL31 (UniProt P62899)
# [7] = target: Large ribosomal subunit protein uL4 (UniProt P36578)
# [8] = target: Vimentin (UniProt P08670)
# Peptidyl-prolyl cis-trans isomerase A, P62937, sequence (P62937 whole entry): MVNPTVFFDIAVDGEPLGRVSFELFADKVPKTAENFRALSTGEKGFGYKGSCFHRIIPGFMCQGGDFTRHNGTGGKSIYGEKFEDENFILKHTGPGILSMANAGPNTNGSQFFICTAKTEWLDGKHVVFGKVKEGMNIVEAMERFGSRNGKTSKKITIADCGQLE
substance,measurement,setting,value
"Elongation factor 2, P13639",listed as a hit,[1],yes
"Actin, cytoplasmic 1, P60709",listed as a hit,[2],yes
same,listed as a hit,[3],yes
same,listed as a hit,[4],yes
same,listed as a hit,[5],yes
"Peptidyl-prolyl cis-trans isomerase A, P62937",listed as a hit,[3],yes
"Large ribosomal subunit protein uL29, P42766",listed as a hit,[6],yes
"Large ribosomal subunit protein uL6, P32969",listed as a hit,[7],yes
"Protein S100-A6, P06703",listed as a hit,[8],yes
